Screens as filed in PubChem.
Shown are actives, neighbours in structure and some others; about 12% of the full set was active somewhere.
JMJD2A Tudor: qHTS Assay for Inhibitors of JMJD2A-Tudor Domain | AlphaScreen JMJD2A-Tudor / H3K4me3 peptide binding | Potency, µM (top dose mostly 114 µM), usual class: inhibitors | 4.4% of 390,000 active; note: nearly all actives have a fitted effect of over 50% in size
L3MBTL1 block: qHTS Assay for the Inhibitors of L3MBTL1; Potency, µM (series often up to 57.1 µM), hits mostly inhibitors; AID 485360, 2010; AlphaScreen L3MBTL1–H3K9me1 peptide binding; Lethal(3)malignant brain tumor-like protein 1 (Homo sapiens), Q9Y468; 0.66% of 230,000 active; note: nearly all actives have a fitted effect of over 60% in size
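L3MBTL1 (50 nM) pre-complexed 30 min with biotinylated H3(1-15)K9me1 peptide (75 nM), then compounds added for 30 min at room temperature; AlphaScreen streptavidin donor/nickel chelate acceptor beads (10 ug/mL final) read after 30 min dark incubation.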
BAZ2B block: qHTS Assay for Inhibitors of BAZ2B | Bromodomain adjacent to zinc finger domain protein 2B (Homo sapiens), Q9UIF8 | AlphaScreen BAZ2B-H3K14Ac peptide displacement | Potency, µM (top dose mostly 114 µM), hits mostly inhibitors | 4.4% of 360,000 active | AID 504333, 2011; note: nearly all actives have a fitted effect of over 60% in size
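Inhibition is scored as reduced AlphaScreen emission. The BAZ2B/b-H3(5-23)K14Ac complex (50 nM each) in PBS pH 7.4, 0.01% Tween-20 meets compound (up to 110 uM) for 30 min at RT before bead addition.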
Sfp inh: qHTS Assay for Inhibitors of Bacillus subtilis Sfp phosphopantetheinyl transferase (PPTase). Biochemical Sfp PPTase activity, qHTS. 3.5% of 310,000 active. Potency, µM, hits mostly inhibitors. 4'-phosphopantetheinyl transferase ffp (Bacillus subtilis), Q9F4F7;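 note: the enzyme is Sfp with the accession as filed and its product quenches rhodamine fluorescence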
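After 15 min at room temperature with compound, 15 nM Sfp received 5 uM rhodamine-CoA plus 12.5 uM BHQ-2-ybbR (50 mM Hepes pH 7.6, 10 mM MgCl2). Rate came from the fluorescence difference over 30 min, ex 525/em 598 nm.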
G9a inh: qHTS Assay for Inhibitors of Histone Lysine Methyltransferase G9a | G9a H3K9 monomethylation, AlphaScreen, 2 h | Potency, µM (doses to about 102 µM), most hits filed as inhibitors | 8.8% of 350,000 active; note: nearly all actives have a fitted effect of over 75% in size
Target sequence (Q96KQ7 913-1193 limits assumed): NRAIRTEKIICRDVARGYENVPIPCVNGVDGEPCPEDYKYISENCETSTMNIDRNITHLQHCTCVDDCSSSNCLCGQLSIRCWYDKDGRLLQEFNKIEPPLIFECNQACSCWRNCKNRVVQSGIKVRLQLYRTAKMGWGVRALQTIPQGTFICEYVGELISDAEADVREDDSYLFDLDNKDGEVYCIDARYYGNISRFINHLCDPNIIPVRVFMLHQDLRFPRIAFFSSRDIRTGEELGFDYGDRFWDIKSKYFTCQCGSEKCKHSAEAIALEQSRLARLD
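Quantitative HTS format: methyltransferase activity on a biotin-tagged H3K9 peptide is measured by AlphaScreen, using a rabbit anti-monomethyl-H3K9 antibody with streptavidin donor and anti-IgG acceptor beads. Final levels are 20 nM enzyme, 500 nM peptide, 20 uM SAM; 2 h RT.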
HP1b binding inh: HTS for Inhibitors of HP1-beta Chromodomain Interactions with Methylated Histone Tails; 0.56% of 390,000 active; Chromobox protein homolog 1 (Homo sapiens), P83916; Potency, µM (top dose mostly 114 µM), most hits filed as inhibitors; AlphaScreen HP1-beta / biotin-H3K9me3 peptide binding; AID 540317, 2011; note: nearly all actives have a fitted effect of over 70% in size
Target sequence (P83916 whole entry, looked up): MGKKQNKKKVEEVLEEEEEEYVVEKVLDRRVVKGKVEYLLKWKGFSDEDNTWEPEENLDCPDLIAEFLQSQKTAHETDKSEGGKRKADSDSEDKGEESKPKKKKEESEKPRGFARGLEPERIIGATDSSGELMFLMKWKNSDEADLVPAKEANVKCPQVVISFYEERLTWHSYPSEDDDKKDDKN
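HP1-beta protein (50 nM final) preincubated 30 min at room temperature with biotinylated H3(1-18)K9me3 peptide (50 nM) in PBS pH 7.4, 0.01% Tween-20, then compound added for 30 min. AlphaScreen streptavidin donor/nickel chelate acceptor beads (10 ug/mL final), 30 min dark, luminescence read.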
Numbers stand for hits; i = inactive; ? = inconclusive; nt = not tested or not shown; [ ] = remark or other dose. Calls come from the whole dose curve; as a rule, active = well fitted curve in the direction sought with a large enough effect; inconclusive = small, poorly fitted or top-dose-only effect, or another doubt; inactive = no such curve, though single readings can be large; an effect the other way counts as inactive or inconclusive.

SMILES | JMJD2A Tudor | L3MBTL1 block | BAZ2B block | Sfp inh | G9a inh | HP1b binding inh
COc1cccc(CNC(=O)Nc2cc(C(=O)NCc3cccc(F)c3)ccc2N2CCCC2)c1 | i | nt | i | nt | i | i
COc1ccc(-n2nc(C(=O)Nc3ccccc3OC)c3c4ccccc4n(C)c3c2=O)cc1Cl | i | nt | i | nt | i | i
CCCC[C@H]1CCCO[C@@](C(=O)NCCN2CCOCC2)(C(F)(F)F)C1 | i | nt | nt | i | nt | i
c1ccc(CNCCNCc2ccccc2)cc1 | nt | nt | nt | i | i[12.7 µM] | nt
Cc1cc(C(=O)COC(=O)C2=COCCO2)c(C)n1-c1ccc2c(c1)OCO2 | i | i | 50µM | ? | ? | i
CC1(C)CC(=O)C(C(c2ccc(Br)cc2)C2C(=O)CC(C)(C)CC2=O)C(=O)C1 | i | i | i | i | 45µM | i
COc1ccccc1CNC(=O)c1ccc2c(c1)nc(C)n2-c1cccc(C)c1 | i | nt | i | nt | i | i
CSc1ccc(CN2CCN(Cc3ccccc3)C(CCO)C2)cc1 (configuration not stated) | i | i | i | i | i | i
O=C(NC(=S)Nc1ccc(CN2CCOCC2)cc1)c1cccc([N+](=O)[O-])c1 | i | i | ? | 44.7µM | ? | i
S=c1[nH]nc(C2CCCCC2)n1/N=C/c1ccncc1 | 5µM | i[2.29 µM] | i | 40µM | ? | i
S=C1NC2(CCCCC2)Nc2ccccc21 | i | i | ? | i | 45µM | i
Cc1cc2nn(-c3ccccc3)nc2cc1NC(=O)Cc1ccc(Cl)cc1 | i | nt | i | nt | 14.1µM | i
COc1cccc(Nc2ccccc2C(=O)O)c1 | i | i | ? | i | 40µM | i
COCc1cc(C2C(C(=O)c3ccco3)=C(O)C(=O)N2CCOCCO)ccc1O (configuration not stated) | 50.1µM | i | ? | i | ? | i
O=C(Cc1cnn(-c2ccccc2)c1)c1ccc(O)c(O)c1O | ? | nt | ? | 31.6µM | 12.6µM | ?
CCN(CC)c1ccc(C(=O)N2CCN(Cc3ccccc3)CC2)cc1 | ? | i | i | i | ? | i
CS(=O)(=O)c1ccc(SCC(=O)NC2CCS(=O)(=O)C2)c([N+](=O)[O-])c1 (configuration not stated) | i | i | i | i | 32µM | i
CCCN(CC(=O)Nc1ccccc1C)C(=O)c1ccc(N2CCCCC2)c([N+](=O)[O-])c1 | ? | i | ? | nt | 50µM | i
CCOc1ccc(NC(=O)c2cc(S(=O)(=O)NC3CCCC3)ccc2F)cc1 | i | nt | i | nt | i | i
